Assay results from PubChem BioAssay AID1566 (Sanford-Burnham Center for Chemical Genomics, 2009).
Screen size: about 290,000 compounds; about 1,800 (0.62%) were called active. This is one part of a sample in which actives are shown more often than they occur. No stated cut-off is given here; in the data, active means inhibition above about 50%; inactive means the rest.

Experiment: NOD2 signaling inhibitors, cell-based, luminescence, uHTS, HEK293 (AID 1566)
Settings: HEK293 NOD2/NF-kB luciferase reporter, at 4 µM, stronger effect = higher value

inhibition, active:
Cc1cc(C(=O)CN2C(=O)c3ccccc3S2(=O)=O)c(C)n1-c1ccccc1 64.2%
Cc1cc(C(=O)COC(=O)C2CC2)c(C)n1-c1ccc(F)cc1 60.3%
CC1CCN(c2ccc(S(=O)(=O)N3CCC(C)CC3)cc2N)CC1 50.3%
O=C(Nc1c(-c2ccc(F)cc2)nc2ccccn12)c1ccc(F)cc1 79.7%
O=C(CN1C(=O)c2ccccc2S1(=O)=O)c1ccccc1 52.5%
O=c1cc(CSc2nc3ccccc3c(=O)[nH]2)c2ccc(O)cc2o1 70.3%
COc1ccccc1C(=O)Nc1ccc(C(=O)Nc2ccccc2C(=O)O)cc1 59.6%
Cc1cc(C(C)(C)C)cc(C)c1C[n+]1ccc2ccccc2c1 52.3%
Cc1ccc(C2(c3ccc(C)cc3)CC2C(=O)Nc2ccc([N+](=O)[O-])cc2O)cc1 (stereo not drawn) 52.6%

inhibition, inactive:
CC(=O)NS(=O)(=O)c1ccc(NS(=O)(=O)c2ccc3ccccc3c2)cc1 0.7%
NC(=O)c1ccc(NC(=O)Cc2csc(-c3ccccc3)n2)cc1 8%
CCN(CC)S(=O)(=O)c1ccc(/C(O)=C2/C(=O)C(=O)N(CCOC)C2c2ccccc2)cc1 (stereo not drawn) 8.8%
CCOCCCNCc1cc(Br)ccc1OCc1ccccc1 19%
CNC(=O)CSc1nc2[nH]ncc2c(=O)[nH]1 10.9%
O=C(CCn1cccc1)NCc1ccc(Cl)cc1 5.1%
CCOc1ccc(-c2nc(CSCC(=O)NCc3ccco3)c(C)o2)cc1 9.4%
CC(=O)NC1=C(NC2CCS(=O)(=O)C2)C(=O)c2ccccc2C1=O (stereo not drawn) 5.3%
O=C(COc1ccc(Cl)cc1)NNC(=S)NCc1ccccc1 -20.7%
OC1(c2cccnc2)CCN(Cc2nnnn2C2CCCCC2)CC1 19.2%
N#CC1=C(N)Oc2n[nH]c(-c3cccnc3)c2C1c1cc(F)ccc1F (stereo not drawn) -1.5%
c1ccc(-c2noc(-c3ccncc3)n2)nc1 -43.2%
O=C(O)c1ccccc1C(=O)c1ccc(Cl)cc1 1%
CCOC(=O)N1CCN(C(=O)CSc2nc3c(cnn3-c3ccccc3)c(=O)[nH]2)CC1 2.1%
CC(=O)c1c(C)[nH]c(C(=O)Nc2nc(-c3ccc(Cl)cc3)cs2)c1C 31.2%
Fc1ccc2c(Cl)c(-c3nnc(-c4cccs4)o3)sc2c1 -112%
O=C(Nc1cc2ccccc2oc1=O)c1ccccc1 18.1%
C=CCNC(=O)c1c(Cl)cccc1Cl 11.9%
COc1ccc(NC(=O)N2CCCC(c3nc(-c4ccc(C(C)C)cc4)no3)C2)cc1 (stereo not drawn) 42.1%
C/C(CC(=O)NCc1ccc(Cl)cc1)=N\NC(=O)c1ccccc1F 4.7%
CC(C)CNC(=O)CSc1nc2scc(-c3ccccc3)c2c(=O)[nH]1 37.7%
Cc1nc(NCCc2ccc(S(N)(=O)=O)cc2)c2c(C)c(C)sc2n1 45.1%
COCCn1c(C)cc(C2=NNC(=NC(C)(C)C)SC2)c1C 4.6%
Cc1cc(Cl)ccc1OCC(=O)Nc1ccncc1 39.3%
O=C(O)COc1ccccc1/C=N/n1c(C2CCCCC2)n[nH]c1=S 17.3%
CC(=O)Nc1ccc(NC(=O)CSc2nc3c([nH]c4ccccc43)c(=O)n2-c2ccccc2F)cc1 34.3%
COc1ccc(OCCSc2nc(C)c(Cc3ccccc3)c(=O)[nH]2)cc1 25.5%
CCCC(=O)C1=C(O)C(C(=O)OC)C(C)(C)CC1=Nc1cccc2ccccc12 (stereo not drawn) 13.4%
CCOC(=O)c1sc2ccccc2c1OC(=O)c1ccccc1OC 22.4%
Cc1ccc(-n2c(C)cc(C3=NNC(=NC4CC4)SC3)c2C)cc1C -57.3%
CC(=O)Nc1ccc(NC(=O)CSc2nc3nc(-c4cccs4)cc(C(F)(F)F)c3c(=O)[nH]2)cc1 5.7%
Cc1cccc(-c2nc3c(c(SCC(=O)N4CCOCC4)n2)Cc2c(CO)cnc(C)c2O3)c1 42.3%
Cc1oc(-c2ccccc2Cl)nc1CN1CCCC1c1ccc(F)cc1 (stereo not drawn) 0.4%
O=S(=O)(c1ccc(Cl)cc1)N1CCN(S(=O)(=O)N2CCCCCC2)CC1 -1.1%
O=c1oc2ccc(Cl)cc2cc1-c1nnc(Nc2cccc(C(F)(F)F)c2)s1 9%
CC(=O)Nc1cccc(-n2nnc(SCC(=O)Nc3ccccc3)n2)c1 0.6%
O=C(c1ccccc1)N1CCN(CCc2ccccn2)CC1 -11.9%
CC1=C([N+](=O)[O-])C(c2ccccc2Cl)NC(=O)N1C (stereo not drawn) 14.3%
CC(C)(C)c1ccc(S(=O)(=O)N2CCC(c3nc4ccc(Cl)cc4[nH]3)CC2)cc1 -18.9%
CC(=O)Nc1cc2nn(-c3ccccc3)nc2cc1Cl -133%
O=S(=O)(Nc1nccs1)c1ccc(NCc2cc(Br)cc(Br)c2O)cc1 6.8%
COc1ccc(S(=O)(=O)N2CCCCCC2)cc1C(=O)OCc1c(C)noc1C 0.3%
N#Cc1c(-c2ccccc2)nc(SCc2ccc(Cl)cc2)[nH]c1=O 24.8%
COCCNC(=O)c1cc2cc3ccc(OC)cc3nc2o1 11.5%
Cc1nc(SCC(=O)N2CCCCC2)c2c(C)c(C)sc2n1 22.8%
C#CCOc1c(Cl)cc(/C=C2/C(=O)ON=C2C)cc1OC 6.6%
COc1ccc(/C=N/n2c(SC)nnc2-c2ccccc2)c(OC)c1OC -38.9%
Cc1[nH]c2ccc(C(=O)N3CCCCC3)cc2c1C -56%
C[C@@H]1C(=O)O[C@H]2[C@H]1CC[C@@]1(C)C(=O)C=C[C@@](C)(O)[C@H]21 1.1%
COc1cccc(N(CC(=O)NC2CCCC2)C(=O)CCC(=O)Nc2cc(C)on2)c1 2.5%
COc1ccc(-c2nc(CN3CCN(c4cc(C)nc(C)c4)CC3)c(C)o2)c2ccccc12 30.3%
O=C(CCCN1C(=O)c2ccccc2C1=O)NCCC1=CCCCC1 5.4%
COc1ccc(CCNc2oc(COc3ccccc3F)nc2C#N)cc1OC 9.2%
CC(=O)c1cccc(NCC(=O)c2ccc(C)c([N+](=O)[O-])c2)c1 15.7%
COc1cc(C(=O)N(c2ccc(C)c(C)c2)C2C=CS(=O)(=O)C2)cc(OC)c1OC (stereo not drawn) -4.9%
Cc1ccc2[nH]c(C)c(/C=C/c3cc[n+](C)cc3)c2c1 29.1%
Cc1ccsc1/C=N/NC(=O)C1CC(=O)N(c2ccc(F)cc2)C1 (stereo not drawn) 16.6%
O=C1NCC(CN(c2ccccc2)c2ccccc2)O1 (stereo not drawn) 14.1%
Cc1ccc(C(=O)O/N=C(/c2nonc2N)N(C)C)cc1 12.2%
CCOC(=O)c1sc2nc(C)nc(NCc3ccc(F)cc3)c2c1C 45.8%
COc1ccc(-c2cc(C(F)(F)F)c(C#N)c(SCC(=O)O)n2)cc1 9.7%
[O-][N+]1=C2CCC/C(=N\O)C2=NC12CCCCC2 -8.9%
COc1ccc2[nH]c3c(N4CCN(Cc5ccc6c(c5)OCO6)CC4)ncnc3c2c1 3.4%
Cc1cccc(SCC(=O)Nc2ccc3c(c2)OCCO3)c1 -70.2%
CCOC(=O)N1CCN(C(=O)c2ccc(Cn3c(=S)[nH]c4cc(C(=O)OC)ccc4c3=O)cc2)CC1 24.9%
Cc1ccc(NC(=O)Nc2cnc3ccccc3c2)cc1 -175%
O=C(O)c1ccc(/C=C2\CCCc3c2nc2ccccc2c3C(=O)O)cc1 8.2%
CC[n+]1c(/C=C/c2ccc(N(C)C)cc2)ccc2ccccc21 17.2%
OCCNc1nc(C2CC2)nc2c1nnn2Cc1ccccc1Cl 3.7%
Cn1nnc2cc(C(=O)NCc3ccc4c(c3)OCO4)ccc21 -37.1%
O=C(O)c1c2c(nc3ccccc13)/C(=C/c1ccc(O)cc1)CCC2 11.1%
c1ccc(CNc2nc(NCc3ccccc3)c3ccccc3n2)cc1 -4.4%
Cc1nn(-c2nc3ccccc3[nH]2)c(N)c1-c1ccccc1 -163%
COC(=O)N1C(=O)[C@](c2ccsc2)(C(C)C)N1C(=O)OC 32.8%
O=C(CSc1nc(-c2ccco2)cc(C(F)(F)F)n1)N1CCSCC1 13.4%
Fc1cccc(NC(=S)NCCc2ccccc2)c1 10%
O=C(NN/C(=N/S(=O)(=O)c1ccc(Cl)cc1)c1ccccc1)c1cccc(Cl)c1 -51.7%
Cc1ccc(/C=C(/NC(=O)c2ccccc2)C(=O)NC(Cc2c[nH]c3ccccc23)C(=O)O)cc1 (stereo not drawn) 9.4%
O=C(N/N=C/c1cn(-c2ccccc2)nc1-c1cccnc1)c1cccnc1 7.5%
O=C(CSc1nnnn1C1CCCCC1)NNC(=O)c1ccco1 5.4%
CCN(CC)c1nc2c(c(=O)[nH]c(=O)n2C)n1Cc1ccccc1Cl 5.7%
CN1CCN(C(=O)/C=C/c2c(F)cccc2Cl)CC1 9.9%
COc1ccc(N(CC(=O)NC(C)(C)C)C(=O)CCC(=O)Nc2nccs2)cc1 5.1%
CCS(=O)(=O)N1CCN(C(=O)c2cccc(OC)c2)CC1 14.1%
